Assay results as given in PubChem BioAssay AID2685 (National Center for Advancing Translational Sciences (NCATS), 2010).
The whole screen tested about 320,000 compounds, of which about 2,100 (0.66%) were called active. Inconclusive results (about 53%) are left out. Calls come from the whole dose curve; as a rule, active = well fitted inhibition curve with a large enough effect in the signal ratio, with a control signal flat (not every such curve was filed as active); inconclusive = small, poorly fitted or top-dose-only effect, or effect the other way, or a change in a side signal; inactive = flat fitted curve, though single readings scatter; the % refers to the signal ratio. The list comes from a sample in which actives are over-represented; it also holds similar structures and randomly drawn compounds.

Assay: qHTS Assay for Lipid Storage Modulators in Drosophila S3 Cells;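 for cell number change: cells counted by Cell Tracker Red CMTPX staining in the red channel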; for lipid storage change, negative = inhibition: % is set by controls: 0 for no effect and ±100 for the full control effect
Details: BODIPY lipid droplet fluorescence, 18-24 h, cells fed with added oleic acid; cell number change: measured here: cell count max response; series mostly up to 46.1 µM; lipid storage change, negative = inhibition: at the top concentration
In short: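 Drosophila S3 cells got compounds at several concentrations plus oleic acid (400 uM solution). Laser-scanning cytometry with 488 nm excitation read lipid droplets at 500-530 nm and cells at 575-640 nm. Percent activity was relative to 20 uM Triacsin C.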
Potency is the fitted concentration of half-maximal effect.

SMILES	lipid storage change, negative = inhibition	cell number change	outcome	Potency
CC(C)(C)Cc1nnc(NS(=O)(=O)c2ccccc2)s1	-13.2% (inactive)	-0.602%	–	–
Cc1cc(NC(=O)c2ccc(S(=O)(=O)N(C)CC3CCCO3)cc2)no1 (centres undefined)	0.714% (inactive)	–	–	–
CCCn1c(N)c(C(=O)CSc2nnc(C3CC3)n2Cc2ccccc2)c(=O)[nH]c1=O	-10.4% (inactive)	7.78%	–	–
CCN(CC)CC(=O)Nc1cccc2c1C(=O)c1ccccc1C2=O	2.18% (inactive)	7.09%	–	–
Cc1cccn2c(CN(C)CC3Cc4ccccc4O3)c(C(=O)N3CCCCC3)nc12 (centres undefined)	6.24% (inactive)	-1.06%	–	–
COc1ccc(CNC(=O)CN2C(=O)NC(C)(c3cccc4ccccc34)C2=O)cc1OC (centres undefined)	–	-4.84%	–	18.4 µM (active)
CN(C)CCCNS(=O)(=O)c1ccc(N2CCN(Cc3ccc4c(c3)OCO4)CC2)c([N+](=O)[O-])c1	–	-3.81%	inactive	–
Cc1cc(C(=O)N2CCc3c([nH]c4ccccc34)C2c2cccc(Cl)c2)nn1C (centres undefined)	-2.18% (inactive)	-10.9%	–	–
Cc1ccc(-c2nnc(SCC(=O)Nc3nccs3)n2N)cc1	-7.51% (inactive)	-14.7%	–	–
O=C(/C=C/c1ccccc1)Nn1c(-c2cccs2)nc2ccccc2c1=O	17.1% (inactive)	20.7%	–	–
Cc1ccc(C(=O)NCc2ccco2)cc1S(=O)(=O)N1CCOCC1	-5.7% (inactive)	-14.2%	–	–
Cc1nn(-c2ccccc2)c2[nH]c(=O)c(CNCCN3CCOCC3)cc12	–	-6.25%	–	23.1 µM (active)
CCOc1ccc(Cn2nnc(C(=O)NCCc3ccc(Cl)cc3)c2N)cc1	–	1.29%	–	18.4 µM (active)
O=C(N/N=C/c1c[nH]c2ccccc12)c1ccn(Cc2ccc(Cl)cc2Cl)n1	-4% (inactive)	-11.1%	–	–
COCCn1c(Cc2ccccc2)nnc1SCC(=O)N1CCCC1=O	–	2.89%	inactive	–
CCOC(=O)C1CCN(C(=O)c2ccc(N3CCCC3=O)cc2)CC1	-4.81% (inactive)	2.94%	–	–
Cc1ccc(S(=O)(=O)N2CCN(S(=O)(=O)c3ccc(C)cc3)C3OCCOC32)cc1 (centres undefined)	10.1% (inactive)	-0.0898%	–	–
Cc1onc(-c2ccccc2)c1CNS(=O)(=O)c1cccc(Br)c1	8.41% (inactive)	12%	–	–
CN(C)c1ccc(C=NCCC2(c3ccccc3)CCOC(C)(C)C2)cc1 (centres undefined)	3.28% (inactive)	-6.59%	–	–
COc1ccc(N(CC(=O)NCc2ccccc2OC)S(=O)(=O)c2c(C)nn(C)c2C)cc1	22.2% [at 9.22 µM] (inactive)	–	–	–

SMILES	lipid storage change, negative = inhibition	cell number change	outcome	Potency
C=CCOc1ccc(-c2nc3c(c(=O)[nH]c(=O)n3CCCC)n2C)cc1Br	-0.288% (inactive)	12.1%	–	–
COc1cccc(NS(=O)(=O)c2ccc3c(c2)N(C(C)=O)CCS3)c1	–	–	inactive	–
COC(=O)c1ccc(COc2ccccc2OC)o1	–	-9.22%	inactive	–
Cc1nn(CC(=O)Nc2ccc(S(=O)(=O)N(C)C)cc2)c(C)c1[N+](=O)[O-]	11.6% (inactive)	9.05%	–	–
CCOC(=O)COc1ccc(Br)cc1/C=C1\SC(N)=NC1=O	–	-21.5%	–	5.8 µM (active)
FC(F)(F)c1cc(C(F)(F)F)c2ccc(N3CCOCC3)nc2n1	1.42% (inactive)	4.12%	–	–
O=C(CCN1C(=O)/C(=C\c2ccccc2)SC1=S)N1CCCCC1	-17.1% (inactive)	9.57%	–	–
NC(=O)C1=C[C@@H](c2coc3ccccc3c2=O)C[C@@H](OCc2ccc(CO)cc2)O1	12.2% (inactive)	16%	–	–
O=C(COc1coc(CN2CCN(c3ccccc3)CC2)cc1=O)NCC1CCCO1 (centres undefined)	–	–	inactive [at 0.0737 µM]	–
N=c1c(C(=O)NCC2CCCO2)cc2c(=O)n3ccccc3nc2n1C1CCCCC1 (centres undefined)	–	-7.39%	inactive	–
COCCNS(=O)(=O)c1ccc(F)c(OC)c1	–	2.25%	–	20.6 µM (active)
O=C(NCC(c1ccco1)N1CCOCC1)c1ccc(F)c(F)c1 (centres undefined)	6.58% (inactive)	3.3%	–	–
COC(=O)c1ccc(C23CC4(C2)[C@H](CN(CC2CCCCC2)[C@@H]4c2ccccc2)C3c2ccccc2)cc1 (some centres undefined)	11.9% (inactive)	12.7%	–	–
CCCCC[C@H]1CN(CCc2ccccc2)C(=O)[C@@H]1CC(=O)NCc1ccc(OC)cc1	-6.03% (inactive)	-13.8%	–	–
COC(=O)c1c(NC(=O)c2ccc(N(C)S(=O)(=O)c3ccc(C)cc3)cc2)sc2c1CCCC2	8.28% (inactive)	-4.01%	–	–
COC(=O)[C@@H](NC(=O)NC1CCCCC1C)C(C)C (some centres undefined)	11.5% (inactive)	5.72%	–	–
CCOC(=O)C1CCCN(C(=O)c2cc(S(=O)(=O)Nc3ccccc3OC)ccc2C)C1 (centres undefined)	–	12%	inactive	–
CCCCn1c(SCC(=O)NCc2ccco2)nc2c1c(=O)n(C)c(=O)n2C	-0.0096% (inactive)	-2.87%	–	–
O=C(N/N=C/c1sc(N2CCOCC2)nc1-c1ccccc1)c1cccc(S(=O)(=O)N2CCCC2)c1	27.6% (inactive)	111%	–	–
COc1ccc(-n2c(=O)cc(N3CCN(Cc4ccccc4)CC3)[nH]c2=O)cc1	-0.394% (inactive)	-3.15%	–	–

SMILES	lipid storage change, negative = inhibition	cell number change	outcome	Potency
Cc1ccc(C)c2[nH]c(=O)c(CCNC(=O)c3ccc(S(=O)(=O)N4CCCC4)cc3)cc12	–	-19%	–	13 µM (active)
Cn1nnnc1SCCNCc1cc(Cl)ccc1OCc1ccccc1	–	3.31%	–	5.8 µM (active)
CN(CCNC(=O)c1cn(C)c2ccc(S(=O)(=O)N3CCCC3)cc2c1=O)CCc1ccccc1	22.9% (inactive)	–	–	–
O=c1[nH]ncc(N2CCN(Cc3ccccc3)CC2)c1Cl	13.6% (inactive)	12.7%	–	–
Cc1ccc(C(=O)C2=C(O)C(=O)N(Cc3cccnc3)C2c2ccc(Cl)cc2)o1 (centres undefined)	–	10.8%	inactive	–
O=C(CN1CCN(CC(=O)Nc2ccccn2)CC1)Nc1ccccn1	–	1.87%	–	29.1 µM (active)
COc1ccc(C2CC(c3cccs3)=NN2C(=O)CCC(=O)O)cc1 (centres undefined)	2.58% (inactive)	-0.88%	–	–
Cc1[nH]n(C)c(=O)c1[N+](=O)[O-]	17.8% (inactive)	4.99%	–	–
CC(C)N(C(=S)Nc1cccc(C(F)(F)F)c1)C(C)c1ccccn1 (centres undefined)	–	–	inactive	–
CSc1ccc(-c2nc(CSCC(=O)NCCCN3CCOCC3)c(C)o2)cc1	3.48% (inactive)	-0.666%	–	–
O=C(CN1CCN(CC(=O)Nc2ccccc2C(F)(F)F)CC1)Nc1ccccc1F	0.494% (inactive)	–	–	–
O=C1OCc2ccc(NC(=O)c3ccccc3C(=O)O)cc21	-11.6% (inactive)	2.9%	–	–
O=C(NCCCN1CCOCC1)c1ccccc1	–	-23.2%	–	20.6 µM (active)
COC(=O)C(C)SC1=N/C(=C/c2ccc(-n3cncn3)cc2)C(=O)N1 (centres undefined)	-24.9% (inactive)	-12.1%	–	–
COc1ccc(-n2ncc3c2CC(C)(C)CC3NC(=O)c2ccc(OC)o2)cc1 (centres undefined)	1.29% (inactive)	-8.87%	–	–
Cc1ccc(-n2nc(C)c3c(C)c(CCC(=O)O)c(C)nc32)cc1C	-1.95% (inactive)	9.26%	–	–
O=C(Nc1nc(SCc2ccc(F)cc2)ns1)c1ccco1	4.24% (inactive)	-12.1%	–	–
Nc1c(C(=O)NC2CCCCC2)nsc1C(=O)OCC(=O)NC1CCCCC1	22.9% (inactive)	-16.5%	–	–
